Reference: PubChem BioAssay AID1159580 (chemical genetic matrix, 2015)
The campaign covered roughly 5,500 compounds. About 2,000 (36%) were called active. Inconclusive results (about 18%) are left out. No stated cut-off is given here; in the data, active means normalized growth mostly below about 0.91 (no sharp cut-off); inconclusive means no clear call, values can overlap the other calls; inactive means mostly above about 0.92. This is one part of the list.

Assay: chemical genetic growth profiling, strain panel (AID 1159580);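 further: tested at 20 µM; growth read once vehicle control cultures reached saturation at 30 °C; 1 = growth at the plate median or of vehicle wells; lower values mean less growth of the strain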
Conditions: growth OD

Measured: normalized growth

COc1ccc(C[C@H](N)C(=O)N[C@@H]2[C@@H](CO)OC(n3cnc4c(N(C)C)ncnc43)[C@@H]2O)cc1 (some centres not stated)
inactive: S. cerevisiae deletion strains, locus YJR075W, strain HOC1, active compounds read low 0.997 | S. cerevisiae deletion strains, locus YKL009W, strain mrt4, active compounds read low 1.03 | S. cerevisiae deletion strains, locus YKL068W, active compounds read low 1.02 | S. cerevisiae deletion strains, locus YKL085W, strain MDH1 (second series), active compounds read low 1.01 | S. cerevisiae deletion strains, locus YKL085W, strain MDH1, active compounds read low 1.01 | S. cerevisiae deletion strains, locus YKL160W, strain elf1, active compounds read low 0.993 | S. cerevisiae deletion strains, locus YKL190W, strain CNB1, active compounds read low 1 | S. cerevisiae deletion strains, locus YKR001C, strain vps1, active compounds read low 1.02 | S. cerevisiae deletion strains, locus YKR026C, strain gcn3, active compounds read low 1 | S. cerevisiae deletion strains, locus YKR091W, strain srl3, active compounds read low 1.02 | S. cerevisiae deletion strains, locus YLL001W, strain dnm1, active compounds read low 0.961 | S. cerevisiae deletion strains, locus YLL026W, active compounds read low 0.987 | S. cerevisiae deletion strains, locus YLL041C, strain sdh2, active compounds read low 1 | S. cerevisiae deletion strains, locus YLR027C, strain aat2, active compounds read low 0.997 | S. cerevisiae deletion strains, locus YLR039C, strain RIC1, active compounds read low 1.04 | S. cerevisiae deletion strains, locus YLR058C, strain SHM2, active compounds read low 1.01 | S. cerevisiae deletion strains, locus YLR102C, strain apc9, active compounds read low 1.01 | S. cerevisiae deletion strains, locus YLR113W, strain HOG1, active compounds read low 0.989 | S. cerevisiae deletion strains, locus YLR221C, strain rsa3, active compounds read low 0.991 | S. cerevisiae deletion strains, locus YLR258W, strain gsy2, active compounds read low 1 | S. cerevisiae deletion strains, locus YLR262C, strain YPT6 (second series), active compounds read low 1.01 | S. cerevisiae deletion strains, locus YLR262C, strain YPT6, active compounds read low 1.04 | S. cerevisiae deletion strains, locus YLR268W, strain sec22, active compounds read low 1.01 | S. cerevisiae deletion strains, locus YLR320W, strain mms22, active compounds read low 1 | S. cerevisiae deletion strains, locus YLR330W, strain CHS5, active compounds read low 1.01 | S. cerevisiae deletion strains, locus YLR342W, strain FKS1 (second series), active compounds read low 0.992 | S. cerevisiae deletion strains, locus YLR342W, strain FKS1, active compounds read low 0.996 | S. cerevisiae deletion strains, locus YLR357W, strain rsc2, active compounds read low 1.01 | S. cerevisiae deletion strains, locus YLR370C, strain arc18, active compounds read low 0.985 | S. cerevisiae deletion strains, locus YLR371W, strain rom2, active compounds read low 1.02 | S. cerevisiae deletion strains, locus YLR384C, strain iki3, active compounds read low 0.979 | S. cerevisiae deletion strains, locus YLR418C, strain cdc73, active compounds read low 0.988 | S. cerevisiae deletion strains, locus YML016C, strain PPZ1, active compounds read low 1.01 | S. cerevisiae deletion strains, locus YML032C, strain rad52, active compounds read low 1.03 | S. cerevisiae deletion strains, locus YML120C, strain ndi1, active compounds read low 0.996 | S. cerevisiae deletion strains, locus YML124C, strain tub3, active compounds read low 1.02 | S. cerevisiae deletion strains, locus YMR058W, strain fet3, active compounds read low 1 | S. cerevisiae deletion strains, locus YMR078C, strain ctf18, active compounds read low 1.02 | S. cerevisiae deletion strains, locus YMR125W, strain sto1, active compounds read low 1.01 | S. cerevisiae deletion strains, locus YMR129W, active compounds read low 0.995 | S. cerevisiae deletion strains, locus YMR205C, strain PFK2, active compounds read low 1 | S. cerevisiae deletion strains, locus YMR223W, strain ubp8, active compounds read low 1.03 | S. cerevisiae deletion strains, locus YMR231W, strain pep5, active compounds read low 0.987 | S. cerevisiae deletion strains, locus YMR263W, strain SAP30, active compounds read low 1 | S. cerevisiae deletion strains, locus YMR307W, strain GAS1, active compounds read low 1.06 | S. cerevisiae deletion strains, locus YNL067W, strain RPL9B, active compounds read low 1 | S. cerevisiae deletion strains, locus YNL071W, strain lat1, active compounds read low 1.01 | S. cerevisiae deletion strains, locus YNL128W, strain TEP1, active compounds read low 1.01 | S. cerevisiae deletion strains, locus YNL153C, strain GIM3, active compounds read low 0.988 | S. cerevisiae deletion strains, locus YNL183C, strain NPR1, active compounds read low 0.935 | S. cerevisiae deletion strains, locus YNL209W, strain ssb2, active compounds read low 0.996 | S. cerevisiae deletion strains, locus YNL233W, strain BNI4, active compounds read low 1 | S. cerevisiae deletion strains, locus YNL248C, strain rpa49, active compounds read low 1.01 | S. cerevisiae deletion strains, locus YNL250W, strain rad50, active compounds read low 1.04 | S. cerevisiae deletion strains, locus YNL271C, strain bni1, active compounds read low 1.01 | S. cerevisiae deletion strains, locus YNL298W, strain CLA4, active compounds read low 1.01 | S. cerevisiae deletion strains, locus YNL307C, strain MCK1, active compounds read low 1.04 | S. cerevisiae deletion strains, locus YNL322C, strain KRE1 (second series), active compounds read low 0.994 | S. cerevisiae deletion strains, locus YNL322C, strain KRE1, active compounds read low 1.01 | S. cerevisiae deletion strains, locus YNR049C, strain mso1, active compounds read low 0.987 | S. cerevisiae deletion strains, locus YNR052C, strain pop2, active compounds read low 1.02 | S. cerevisiae deletion strains, locus YOL006C, strain TOP1, active compounds read low 1.02 | S. cerevisiae deletion strains, locus YOL012C, strain htz1 0.862 | S. cerevisiae deletion strains, locus YOL147C, strain pex11, active compounds read low 1.02 | S. cerevisiae deletion strains, locus YOR001W, strain rrp6, active compounds read low 0.988 | S. cerevisiae deletion strains, locus YOR061W, strain CKA2, active compounds read low 1.01 | S. cerevisiae deletion strains, locus YOR069W, strain VPS5, active compounds read low 0.996 | S. cerevisiae deletion strains, locus YOR070C, strain gyp1, active compounds read low 0.984 | S. cerevisiae deletion strains, locus YOR080W, strain dia2, active compounds read low 0.992 | S. cerevisiae deletion strains, locus YOR083W, strain WHI5, active compounds read low 1.02 | S. cerevisiae deletion strains, locus YOR106W, strain vam3, active compounds read low 0.984 | S. cerevisiae deletion strains, locus YOR136W, strain idh2, active compounds read low 1.02 | S. cerevisiae deletion strains, locus YOR144C, strain elg1, active compounds read low 1.01 | S. cerevisiae deletion strains, locus YOR184W, strain ser1, active compounds read low 1.04 | S. cerevisiae deletion strains, locus YOR231W, strain MKK1, active compounds read low 0.961 | S. cerevisiae deletion strains, locus YOR265W, strain rbl2, active compounds read low 0.991 | S. cerevisiae deletion strains, locus YOR270C, strain vph1, active compounds read low 0.993 | S. cerevisiae deletion strains, locus YOR290C, strain snf2, active compounds read low 1 | S. cerevisiae deletion strains, locus YOR316C, strain cot1, active compounds read low 1.02 | S. cerevisiae deletion strains, locus YPL051W, strain arl3, active compounds read low 0.976 | S. cerevisiae deletion strains, locus YPL055C, strain LGE1, active compounds read low 1 | S. cerevisiae deletion strains, locus YPL078C, strain atp4, active compounds read low 0.972 | S. cerevisiae deletion strains, locus YPL106C, strain sse1, active compounds read low 0.996 | S. cerevisiae deletion strains, locus YPL240C, strain hsp82, active compounds read low 0.986 | S. cerevisiae deletion strains, locus YPL241C, strain CIN2, active compounds read low 1 | S. cerevisiae deletion strains, locus YPL256C, strain CLN2, active compounds read low 0.965 | S. cerevisiae deletion strains, locus YPR119W, strain clb2, active compounds read low 1.01 | S. cerevisiae deletion strains, locus YPR141C, strain kar3, active compounds read low 1.03 | S. cerevisiae deletion strains, locus YPR163C, strain tif3, active compounds read low 1.02 | S. cerevisiae deletion strains, locus YPR167C, strain met16, active compounds read low 1.02 | S. cerevisiae deletion strains, strain wtn01, active compounds read low 0.986 | S. cerevisiae strains, strain wild type, active compounds read low 1.01
